Assay outcomes from PubChem.
Pf growth 48h – P. falciparum growth inhibition at 48 hours (one generation). P. falciparum luciferase growth in erythrocytes, 48 h. Potency, µM (top dose mostly 28.7 µM), most hits filed as inhibitors. 5.9% of 310,000 active
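Growth was read as firefly luciferase luminescence after a 48 h, 37 C, 5% CO2 exposure of compounds to reporter-bearing P. falciparum cultures (0.1% parasitemia, 2% hematocrit final) in Albumax-supplemented RPMI 1640.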
Pf growth 96h – inhibits malaria parasite growth, 96 h. 6.9% of 320,000 active. P. falciparum luciferase reporter growth, 96 h. Potency, µM (series often up to 28.7 µM), usual class: inhibitors
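P. falciparum expressing integrated firefly luciferase grown in erythrocytes (2% hematocrit, 0.05% parasitemia final) with compounds for 96 hours at 37 C, 5% CO2. Growth inhibition read as loss of luminescence after adding luciferase detection reagent.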
HCMV inh – inhibitors of human cytomegalovirus; 4.5% of 410,000 active; HFF cells, HCMV-luciferase reporter, 72 h; stronger effect = lower value; activity change, negative = inhibition, % at 57.5 µM; in the data active = activity change below about -60%; inconclusive = no clear call, values can overlap the other calls; inactive = above about -39%
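Inhibition of viral replication was scored as loss of reporter luminescence in HFFs infected with HCMV-luciferase (MOI 1 PFU/cell) for 72 h; compounds tested at 2 doses, normalized to buffer and Salinomycin controls.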
HCV inhibitor – blocks hepatitis C virus; 3.4% of 340,000 active; Potency, µM (series often up to 41.8 µM), hits mostly inhibitors; Huh7.5.1 HCVcc-Cre infection, luciferase reporter, 44 h; AID 651820
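Cells (1,000/well) were plated 4 h before compound, then infected with HCVcc-Cre virus (~0.5 moi). After 44 h further culture, infection was read as luciferase luminescence following a 15 min substrate incubation at room temperature.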
Of the large screens only hits and unclear results are named; the others gave an inactive call. Shown are actives, neighbours in structure and some others; about 13% of the full set was active somewhere. Unless noted, calls come from the whole dose curve; as a rule, active = well fitted inhibition curve with a large enough effect; inconclusive = small, poorly fitted or top-dose-only effect, or another doubt; inactive = no such curve, though single readings can be large or run the other way.

NC(=O)[C@@H]1CC2(CC(c3cccc(NC(=O)COc4ccc(Cl)cc4)c3)=NO2)CN1C(=O)c1ccccc1 (some centres undefined)	Pf growth 48h 10µM, Pf growth 96h 13µM, HCV inhibitor inconclusive
COc1ccc(-c2sc3ccc(OC)cc3c2-c2ccc(OC)c(F)c2)cc1	Pf growth 48h inconclusive
O=C(CCn1cnc2onc(-c3ccc(F)cc3)c2c1=O)N1CCN(c2cccc(Cl)c2)CC1	none (no result: Pf growth 48h, Pf growth 96h, HCV inhibitor)
Cc1cc(C)c2[nH]c(=O)c(C(c3nnnn3C3CCCC3)N3CCOCC3)cc2c1 (centres undefined)	Pf growth 96h inconclusive (no result: HCMV inh, HCV inhibitor)
CCOC(=O)N1CCN(c2ncnc3c2[nH]c2ccc(F)cc23)CC1	Pf growth 48h inconclusive, Pf growth 96h 13µM, HCMV inh -81, HCV inhibitor 8.9µM
CCOC(=O)NC(=O)CN1C(=O)NC(C)(c2ccccc2)C1=O (centres undefined)	Pf growth 96h 1.9µM
Cc1ccc(NC(=O)CSc2nccn2Cc2ccc3c(c2)OCO3)c(C)c1	none (no result: Pf growth 48h, Pf growth 96h, HCV inhibitor)
CCc1ccccc1NC(=O)CCCSc1nc(-c2ccco2)cc(C(F)(F)F)n1	none (no result: Pf growth 48h, Pf growth 96h, HCV inhibitor)
COc1ccc(S(=O)(=O)CCC(=O)NCCc2cccc(C)c2)cc1	Pf growth 96h inconclusive (no result: Pf growth 48h)
N#Cc1ccc(-n2c(-c3ccccc3)nnc2-c2ccccc2)cc1C#N	Pf growth 48h inconclusive, HCV inhibitor inconclusive
Cc1ccc(-c2nn(-c3ccccc3)cc2C(=O)N2CCOCC2)cc1	Pf growth 96h 2.3µM
O=C(CCn1c(=O)oc2ccccc21)N1CCN(C(c2ccccc2)c2ccccc2)CC1	Pf growth 48h 5.9µM, HCV inhibitor inconclusive
CC(=O)NCc1ccc(C(=O)CCl)s1	Pf growth 48h 4.1µM, Pf growth 96h inconclusive, HCV inhibitor inconclusive
O=C(Nc1ccc(C(=O)N2CCCCC2)cc1)c1nsc2ccccc12	none (no result: Pf growth 48h, Pf growth 96h, HCV inhibitor)
COc1ccc(CCn2c(=N)c(C(=O)NC3CCCC3)cc3c(=O)n4ccccc4nc32)cc1OC	Pf growth 48h 4.1µM, Pf growth 96h 3.3µM
CN(c1ccccc1)c1nc(N)c([N+](=O)[O-])c(Nc2ccc(F)cc2)n1	HCV inhibitor inconclusive
COc1ccc(-n2c(CN3CCN(c4ccccc4OC)CC3)nc3ccc([N+](=O)[O-])cc3c2=O)c(OC)c1	Pf growth 48h 13µM
Nc1nc2c(c(=O)[nH]1)CN(Cc1ccccc1)CC2	none
COc1ccc(C(c2nnnn2C2CCCC2)N2CCN(c3ccccc3)CC2)cc1 (centres undefined)	Pf growth 48h 9.3µM, Pf growth 96h inconclusive
O=C(Nc1cc(F)cc(F)c1)c1ccc(NCCc2ccccc2)c([N+](=O)[O-])c1	Pf growth 96h inconclusive
COC(=O)[C@@]12C[C@@H](CC(=O)N3CCOCC3)C(=O)N(Cc3ccccc3)C1=CCC(C)(C)C2	none (no result: Pf growth 48h, Pf growth 96h, HCV inhibitor)
Cc1csc2nc(COC(=O)c3cccc(NC(=O)COc4ccc(Cl)cc4)c3)cc(=O)n12	none (no result: Pf growth 48h, Pf growth 96h, HCV inhibitor)
Cc1cccc(-c2noc(CN(C(=O)COc3ccc(C(C)C)cc3)C(C)C)n2)c1	none (no result: Pf growth 48h, Pf growth 96h, HCV inhibitor)
COc1ccc(Cn2c(=N)c(C(=O)NC3CCCCC3)cc3c(=O)n4ccccc4nc32)cc1	Pf growth 48h 4.7µM, Pf growth 96h 1.9µM, HCMV inh inconclusive, HCV inhibitor inconclusive
CC(C)NC(=O)CCCN1C(=O)CCn2nc(-c3cccn3C)cc21	none (no result: Pf growth 48h, Pf growth 96h, HCV inhibitor)
CCOC(=O)N1CCN(C(=O)C(C)N(c2ccc(Oc3ccccc3)cc2)S(C)(=O)=O)CC1 (centres undefined)	Pf growth 48h 12µM, Pf growth 96h inconclusive, HCMV inh -65, HCV inhibitor inconclusive
CN(C)Cc1c(C(=O)Nc2ccccc2)[nH]c2ccccc12	Pf growth 48h 2.9µM, Pf growth 96h 9.3µM
CCCC(=O)N1CCC1(C)C(=O)NS(=O)(=O)c1cc2c(cc1C)CCCS2(=O)=O (centres undefined)	none (no result: Pf growth 48h, Pf growth 96h, HCV inhibitor)
Cc1cc(C)c2[nH]c(=O)c(C(c3nnnn3Cc3ccc4c(c3)OCO4)N3CCC(C)CC3)cc2c1 (centres undefined)	Pf growth 48h 13µM (no result: Pf growth 96h)
Cc1cccc(NC(=O)/C(C#N)=C/c2ccco2)c1	none (no result: Pf growth 48h, Pf growth 96h, HCV inhibitor)
Cc1ccc(C)c(N(CC(=O)Nc2cc(Cl)ccc2Oc2ccccc2)S(C)(=O)=O)c1	Pf growth 48h inconclusive, Pf growth 96h 14.7µM
O=C(O)c1ccccc1C(=O)Nc1nc(-c2ccc3ccccc3c2)cs1	HCV inhibitor inconclusive
CCC(=O)N(Cc1cc(=O)[nH]c2ccccc12)c1ccc(C)cc1C	Pf growth 48h inconclusive, Pf growth 96h inconclusive
Cc1cc(C(=O)CSc2nc3ccccc3n2C)c(C)n1C	HCV inhibitor inconclusive (no result: Pf growth 48h)
O=C(CCCN1C(=O)/C(=C/c2ccco2)SC1=S)Nc1cccc(C(=O)O)c1	Pf growth 96h 13µM
CC(=O)Nc1ccc(S(=O)(=O)N2CCN(c3cc(C)nc4ccccc34)CC2)cc1	Pf growth 48h inconclusive, Pf growth 96h inconclusive, HCMV inh inconclusive
CCn1c(C(=O)Nc2c(C)cccc2C)cc2sc(Cl)cc21	none (no result: Pf growth 48h, Pf growth 96h, HCV inhibitor)
O=C(O)c1cccc(-c2noc(-c3ccccc3F)n2)c1	Pf growth 48h 0.3µM, Pf growth 96h inconclusive (no result: HCMV inh, HCV inhibitor)
